40 compounds from PubChem BioAssay (NCI) can be followed below.

SMILES strings stand for the structures. Compounds without any hit were thinned out: in the full panel of roughly 79,000, 15% have a hit. The source made the active and inactive calls. Rule as the data show it: active = growth inhibition above about 70%; inactive = the rest.

The nature of one assay: NCI Yeast Anticancer Drug Screen. Data for the sgs1 mgt1 strain (AID 161).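 Also: 0% = growth of cultures given vehicle only.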 To be noted: S. cerevisiae sgs1 mgt1 strain, at 5.0 µM (retest, dose inferred, filed as 0.5), active compounds read high. A digest of the protocol: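 Mutant yeast exposed to compound; growth scored against vehicle-only wells.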
Consider `CCCCCCCCCC1OCC(C)O1` (stereo not given), for which the growth inhibition is -2% (inactive).
Still for that read-out and setting: to `O=[N+]([O-])c1ccc2c(c1)/C(=C/c1ccc(O)cc1)c1ccccc1-2` belongs 2% (inactive).
Same read-out and setting: in the case of `COc1cc2c(cc1OC(C)=O)C(=O)C(Br)(Br)CCC2` it was 88% (active).
Same read-out and setting: in the case of `COC(=O)c1cc2c(oc1=O)-c1ccccc1N(C=O)C2` it was -13% (inactive).
On to `CC(=O)Nc1ccc(S(=O)(=O)/N=C2\C=CC(=O)c3ccccc32)cc1`, for which the growth inhibition was 1% (inactive).
Same read-out and setting: in the case of `C/C(=N/NC(=S)N(C)C)c1ccccc1O` it was -43% (inactive).
On the same count and under the same terms, to `CC(CN(C)C)C(=O)/C=C/c1c(Cl)cccc1Cl` (stereo not given) belongs 11% (inactive); to `N#CC(O)C(Br)(Br)Br` (stereo not given), -4% (inactive); to `C=Cc1cc(N=Nc2ccc([N+](=O)[O-])cc2)ccc1N(C)C`, 3% (inactive).
Same read-out and setting: to `Cc1cccnc1NC(=S)Nc1ccccc1Cl` belongs 28% (inactive); to `O=C1C=CC(=O)c2c(O)c(N3CCC[C@@H]3CO)c(Cl)c(O)c21`, 25% (inactive).
As for `Cc1cc(C(=O)O)c(C)c2c1sc1ccccc12`, the growth inhibition is 12% (inactive).
Still for that read-out and setting: to `COc1cccc2c1OC(c1ccc(Cl)cc1)C([N+](=O)[O-])=C2` (stereo not given) belongs 93% (active); to `CC1=C(C(=O)Nc2cccc(Cl)c2)C(c2ccccc2F)C(C(=O)Nc2cccc(Cl)c2)=C(C)N1`, 37% (inactive).
Still for that read-out and setting: in the case of `Cc1ccc(C2C(O)=C(c3ccccc3)Sc3ccc(C)cc32)cc1` (stereo not given) it was 5% (inactive); in that of `CC(=O)Oc1ccc(C)c(C(C)C(Cl)(Cl)Cl)c1` (stereo not given), 12% (inactive); in that of `CCCC(=O)Oc1ccc(-c2ccc(Br)cc2)cc1`, 3% (inactive).
The same measure, in the same setting: to `CCCCC#CCOC(=O)c1cc([N+](=O)[O-])cc([N+](=O)[O-])c1` belongs 99% (active); to `COC(=O)c1ccc(Cl)c(Cl)c1`, 2% (inactive); to `Cc1cc(Br)c2ccccc2c1N`, 0% (inactive).
Regarding `C=C1N(S(=O)(=O)c2ccc(C)cc2)C(=O)OCC12CCCC2`, the growth inhibition was -21% (inactive).
In the case of `CCCCCCCCN=C(N)c1ccc(C(=O)OCC2CCCCC2)cc1`, the growth inhibition was 99% (active).
The same measure, in the same setting: in the case of `Nc1ccc2ccc3cccc4ccc1c2c34` it was 1% (inactive); in that of `C=C(Br)CN(CC(=C)Br)C(C)=O`, 25% (inactive).
The same measure, in the same setting: to `[Ce+3].[Cl-].[O-]/N=C(\c1ccccc1)c1ccccn1.[O-]/N=C(\c1ccccc1)c1ccccn1.[O-]/N=C(\c1ccccc1)c1ccccn1` belongs 32% (inactive); to `O=CCCCc1cc2c(cc1Br)CCC2`, 11% (inactive); to `C1=C(CC2=C[P+](c3ccccc3)(c3ccccc3)C=C(c3ccccc3)O2)OC(c2ccccc2)=C[P+]1(c1ccccc1)c1ccccc1`, 35% (inactive).
As for `CC/C=C(\C)CC(C)O` (stereo not given), the growth inhibition is -3% (inactive).
The same measure, in the same setting: to `CCC(c1ccc(Cl)cc1)C(C#N)c1ccc(Cl)cc1` (stereo not given) belongs -3% (inactive).
Still for that read-out and setting: to `CN1/C(=C/C=C/C(I)=C/C=C/C2=[N+](C)c3ccccc3C2(C)C)C(C)(C)c2ccccc21` belongs -4% (inactive); to `Nc1ccc(N)c2c1C(=O)c1ccccc1C2=O`, 2% (inactive).
In the case of `CN1C=COC1N=C1CCCCC1` (stereo not given), the growth inhibition was -2% (inactive).
The same measure, in the same setting: in the case of `Clc1ccc(Cc2nc3ccccc3s2)c(Cl)c1` it was 43% (inactive).
Same read-out and setting: in the case of `O=CC1(c2ccc(Cl)cc2)NC(=O)NC1=O` (stereo not given) it was 2% (inactive); in that of `O=C(CSc1nnc(-c2ccc(N=Cc3ccc(Cl)cc3)cc2)o1)Nc1ccc(Cl)cc1Cl`, 17% (inactive).
The same measure, in the same setting: in the case of `O=C(Oc1ccccc1)C1CCCCC1C(=O)Oc1ccccc1` (stereo not given) it was -3% (inactive); in that of `O=C(O)Cc1ccc2c(c1O)C(=O)c1ccccc1C2=O`, 1% (inactive).
`O=[N+]([O-])c1cccc(F)c1O`: the growth inhibition is 6% (inactive).
On the same count and under the same terms, to `CCc1nc2c(O)ccc(O)c2nc1C` belongs -50% (inactive).
The same measure, in the same setting: to `COC(=O)N/N=C(/CC1(O)C(=O)Nc2ccccc21)c1ccc(Cl)cc1Cl` (stereo not given) belongs 32% (inactive).

The same assay, now with this note: S. cerevisiae sgs1 mgt1 strain, at 50.0 µM (retest, dose inferred, filed as 5.0), active compounds read high.
On to `CCCCCCCCCC1OCC(C)O1` (stereo not given), for which the growth inhibition is 38% (inactive).
Still for that read-out and setting: in the case of `O=[N+]([O-])c1ccc2c(c1)/C(=C/c1ccc(O)cc1)c1ccccc1-2` it was 82% (active).
On the same count and under the same terms, in the case of `COc1cc2c(cc1OC(C)=O)C(=O)C(Br)(Br)CCC2` it was 99% (active); in that of `COC(=O)c1cc2c(oc1=O)-c1ccccc1N(C=O)C2`, -11% (inactive).
Same read-out and setting: in the case of `CC(=O)Nc1ccc(S(=O)(=O)/N=C2\C=CC(=O)c3ccccc32)cc1` it was 7% (inactive); in that of `C/C(=N/NC(=S)N(C)C)c1ccccc1O`, 16% (inactive).
With `CC(CN(C)C)C(=O)/C=C/c1c(Cl)cccc1Cl` (stereo not given), the growth inhibition was 94% (active).
Still for that read-out and setting: in the case of `N#CC(O)C(Br)(Br)Br` (stereo not given) it was 46% (inactive); in that of `C=Cc1cc(N=Nc2ccc([N+](=O)[O-])cc2)ccc1N(C)C`, 25% (inactive); in that of `Cc1cccnc1NC(=S)Nc1ccccc1Cl`, 99% (active).
Take `O=C1C=CC(=O)c2c(O)c(N3CCC[C@@H]3CO)c(Cl)c(O)c21`: the growth inhibition is 52% (inactive).
On the same count and under the same terms, in the case of `Cc1cc(C(=O)O)c(C)c2c1sc1ccccc12` it was 82% (active).
Same read-out and setting: to `COc1cccc2c1OC(c1ccc(Cl)cc1)C([N+](=O)[O-])=C2` (stereo not given) belongs 96% (active); to `CC1=C(C(=O)Nc2cccc(Cl)c2)C(c2ccccc2F)C(C(=O)Nc2cccc(Cl)c2)=C(C)N1`, 37% (inactive); to `Cc1ccc(C2C(O)=C(c3ccccc3)Sc3ccc(C)cc32)cc1` (stereo not given), 74% (active).
Still for that read-out and setting: in the case of `CC(=O)Oc1ccc(C)c(C(C)C(Cl)(Cl)Cl)c1` (stereo not given) it was 26% (inactive); in that of `CCCC(=O)Oc1ccc(-c2ccc(Br)cc2)cc1`, 88% (active).
With `CCCCC#CCOC(=O)c1cc([N+](=O)[O-])cc([N+](=O)[O-])c1`, the growth inhibition was 99% (active).
Still for that read-out and setting: to `COC(=O)c1ccc(Cl)c(Cl)c1` belongs 11% (inactive); to `Cc1cc(Br)c2ccccc2c1N`, 74% (active); to `C=C1N(S(=O)(=O)c2ccc(C)cc2)C(=O)OCC12CCCC2`, 9% (inactive).
Still for that read-out and setting: to `CCCCCCCCN=C(N)c1ccc(C(=O)OCC2CCCCC2)cc1` belongs 99% (active).
The same measure, in the same setting: to `Nc1ccc2ccc3cccc4ccc1c2c34` belongs 98% (active); to `C=C(Br)CN(CC(=C)Br)C(C)=O`, 16% (inactive); to `[Ce+3].[Cl-].[O-]/N=C(\c1ccccc1)c1ccccn1.[O-]/N=C(\c1ccccc1)c1ccccn1.[O-]/N=C(\c1ccccc1)c1ccccn1`, 75% (active).
For `O=CCCCc1cc2c(cc1Br)CCC2`, the growth inhibition was 73% (active).
Regarding `C1=C(CC2=C[P+](c3ccccc3)(c3ccccc3)C=C(c3ccccc3)O2)OC(c2ccccc2)=C[P+]1(c1ccccc1)c1ccccc1`, the growth inhibition is 98% (active).
Still for that read-out and setting: in the case of `CC/C=C(\C)CC(C)O` (stereo not given) it was 18% (inactive).
Consider `CCC(c1ccc(Cl)cc1)C(C#N)c1ccc(Cl)cc1` (stereo not given), for which the growth inhibition was 46% (inactive).
Still for that read-out and setting: in the case of `CN1/C(=C/C=C/C(I)=C/C=C/C2=[N+](C)c3ccccc3C2(C)C)C(C)(C)c2ccccc21` it was 92% (active); in that of `Nc1ccc(N)c2c1C(=O)c1ccccc1C2=O`, 14% (inactive); in that of `CN1C=COC1N=C1CCCCC1` (stereo not given), 17% (inactive).
Same read-out and setting: in the case of `Clc1ccc(Cc2nc3ccccc3s2)c(Cl)c1` it was 99% (active); in that of `O=CC1(c2ccc(Cl)cc2)NC(=O)NC1=O` (stereo not given), 2% (inactive).
Same read-out and setting: in the case of `O=C(CSc1nnc(-c2ccc(N=Cc3ccc(Cl)cc3)cc2)o1)Nc1ccc(Cl)cc1Cl` it was 100% (active); in that of `O=C(Oc1ccccc1)C1CCCCC1C(=O)Oc1ccccc1` (stereo not given), 5% (inactive).
As for `O=C(O)Cc1ccc2c(c1O)C(=O)c1ccccc1C2=O`, the growth inhibition is 28% (inactive).
On the same count and under the same terms, in the case of `O=[N+]([O-])c1cccc(F)c1O` it was 78% (active); in that of `CCc1nc2c(O)ccc(O)c2nc1C`, 37% (inactive); in that of `COC(=O)N/N=C(/CC1(O)C(=O)Nc2ccccc21)c1ccc(Cl)cc1Cl` (stereo not given), 97% (active).
